In this test the test system is Plasmodium falciparum NF54. As to the kind of experiment: growth inhibition relative to untreated control; higher = more inhibition. The conditions noted are these: 5 µM; minimal medium (MM); 72 h. Summed up:
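In dark 96-well half-area plates, each well held 100 μL of P. falciparum NF54 ring-stage culture at 1% parasitemia and 1% hematocrit. The cultures received a single test-compound dose of 5 μM or 1 μM and were kept at 37 °C for 72 h, in minimal RPMI either plain or enriched with folate (2.2 μM), pABA (7.3 μM), pHBA (7.3 μM), tyrosine (111 μM), phenylalanine (90 μM) and tryptophan. SYBR Green staining gave growth inhibition, expressed against untreated wells, with uninfected erythrocytes serving as the background.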
Consider `O=C(NCc1ccco1)N1CCN(Cc2ccc(Cl)s2)CC1`, for which the growth inhibition was 5.16%.
The compound `Cc1nn2c(=O)c3c([nH]c2c1-c1ccc(Cl)cc1)CCCC3` displayed a growth inhibition of 16.2%.
With `O=C(Cn1ccnc1[N+](=O)[O-])NCc1ccccc1` the figure was < 0%; with `O=C(Nc1cccc(-c2ccc(NCCCN3CCCC3)nc2)c1)c1ccccc1`, 81.1%.
For the compound `CCOC(=O)NC(=O)c1ccsc1NC(=O)c1nc2ccccc2s1`, the growth inhibition is < 0%.
In the case of `CCN(CC)S(=O)(=O)c1ccc(Cl)c(C(=O)Nc2ccc3nc(C)sc3c2)c1`, the growth inhibition was 94.1%.
In the case of `COc1ccc(Nc2ccccc2NC(=O)c2ccc(O)nc2)cc1`, the growth inhibition is < 0%.
Take `COc1ccc(C2=NN(C3CCCCCC3)C(=O)[C@@H]3CC=CC[C@H]23)cc1OCCCCOc1ccc(-c2nnn[nH]2)cc1`: the growth inhibition came out at 48.6%.
`CCOc1ccc(OCC(=O)Nc2cc(C)cc(C)c2)cc1`: the growth inhibition is < 0%.
In the case of `Cc1cc(OCC(=O)Nc2ccc(C(C)C)cc2)n(C)c(=O)c1C#N` it was 21%.
With `Cc1cc(Cl)c(S(=O)(=O)N2CCCC2)cc1OCC(=O)NC1CCCCC1` the figure was 59.9%.
In the case of `COC(=O)c1c(NC(=O)c2cc3ccccc3oc2=O)sc2c1CCN(Cc1ccccc1)C2` it was 1.3%; in that of `Nc1nccc2ccc(Oc3ccncc3)cc12`, 60.1%.
With `CC1=Nc2ccc(Cl)cc2C(c2ccccc2)N1CCNC(=O)CN(C)C` (stereo not drawn), the growth inhibition worked out at 89.7%.
In the case of `CCc1c(C)nc(-n2nc(C)cc2NC(=O)c2ccccc2SC)[nH]c1=O` it was 79.9%; in that of `CC(C)(C)OC(=O)N1CCN(c2cc(-c3ccc(Oc4ccccc4)cc3)n[nH]2)CC1`, 16.8%.
In the case of `CC(C)c1ncc(-c2ccncc2)c([C@H]2CC[C@H](CNC(=O)c3cccnc3)CC2)n1` it was 92%; in that of `COc1ccc(C2CC(c3cccs3)=NN2C(=O)c2ccco2)cc1OC` (stereo not drawn), 93.4%; in that of `CNC(=O)c1nn(C)c2c1C(C)(C)Cc1cnc(Nc3ccc(N4CCN(C)CC4)cc3)nc1-2`, 87.2%.
Regarding `C[C@H](C(N)=O)N1CCCC[C@H]1c1ccc(OCc2cccc(F)c2)cc1`, the growth inhibition was < 0%.
As to `O=C(Nc1cccnc1)c1c(O)c2cccc3c2n(c1=O)CC3`, the growth inhibition was < 0%.
In the case of `COc1ccc(-c2cnc3cnc(-c4cccc(OC(C)C)c4)cn23)cc1` it was 8.04%.
`O=C(NC1CC1)c1ccc(N2CCC(Cc3ccccc3)CC2)nc1` yielded a growth inhibition of 92.1%.
Turning to `CCN(CC)S(=O)(=O)c1ccc(C(=O)Nc2cc(C)nn2-c2nc(C)c(C)c(=O)[nH]2)cc1`, the growth inhibition turned out to be 55.2%.
Compound `Nc1ncc(Br)cc1-c1nc2cc(Cl)cnc2[nH]1` gave a growth inhibition of 89.1%.
With `Cc1ccccc1CN1CCC(O)(c2ccc(Cl)c(C(F)(F)F)c2)CC1` the figure was 76.2%; with `NCCCC(N)(C(=O)O)C(F)F` (stereo not drawn), < 0%.
In the case of `COc1ccccc1OCCCCn1c(C2CC2)nc2ccccc21` it was 50.7%; in that of `CNc1nnc(Sc2cnn(-c3ccccc3)c(=O)c2Cl)s1`, 62.1%; in that of `O=C(NCCc1ccccc1)c1cc(-c2cccnc2)cnc1NCC1CC1`, 47%.
With `c1ccc(-c2[nH]c3ccccc3c2C(c2ccccn2)N2CCCC2)cc1` (stereo not drawn) the figure was < 0%; with `CC(C)(C)c1cc(C(=O)N2CCN(c3nccnc3C#N)CC2)n(Cc2ccccc2)n1`, 92%.
`CCCNC(=O)N1CCC2(CC1)CC(=O)c1cc(C)ccc1O2`: the growth inhibition was determined as 84.9%.
Regarding `O=C(Nc1nnc(-c2ccc(Cl)cc2)o1)c1cccc(C(F)(F)F)c1`, the growth inhibition is < 0%.
With `COC(=O)c1ccc(F)cc1NS(=O)(=O)c1cccc(-c2cnn(Cc3ccccc3)c2)c1` the figure was < 0%; with `Cc1ccc(S(=O)(=O)Nc2ccc(CN3CCN(C(=O)c4cccc(C#N)c4)CC3)cc2)cc1`, < 0%.
`CN1CCN(CCCOc2ncc(Nc3ncc(-c4ccc(C(F)(F)F)c(F)c4)nc3C(N)=O)cn2)CC1` displayed a growth inhibition of 93.3%.
In the case of `c1csc(-c2cnc3sc(NCC4CCOCC4)nn23)c1` it was 95%.

The values are drawn from the supplement of paper PMC6763611.
